Assay outcomes: PubChem BioAssay, National Center for Advancing Translational Sciences (NCATS)
HPGD inh – blocks human HPGD enzyme activity; P15428; purified HPGD, NADH fluorescence kinetic, PGE2 substrate; Potency, µM, for inactives: at the highest dose activity change, negative = inhibition, actives largely listed as inhibitors; actives 4.3% (n = 150,000); AID 894; active means well fitted inhibition curve with a large enough effect, not every such curve was filed as active; inconclusive means small, poorly fitted or top-dose-only effect, or another doubt; inactive means no such curve, though single readings can be large or run the other way; further: potency means the concentration at half of the fitted maximal effect
Target sequence (P15428 whole entry, looked up): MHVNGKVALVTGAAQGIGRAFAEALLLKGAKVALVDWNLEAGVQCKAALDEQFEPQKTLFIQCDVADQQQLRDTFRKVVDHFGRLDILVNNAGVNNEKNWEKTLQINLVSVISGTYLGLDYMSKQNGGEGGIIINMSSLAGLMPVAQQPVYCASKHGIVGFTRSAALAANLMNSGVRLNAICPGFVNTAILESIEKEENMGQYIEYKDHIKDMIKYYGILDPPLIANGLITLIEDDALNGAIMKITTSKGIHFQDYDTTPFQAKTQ
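NADH formation kinetics: reaction with 30 uM PGE2 and 1 mM NAD+ (final), 20 nM enzyme, Tris-HCl pH 8 with Tween 20, after 15 min compound preincubation at room temperature. Fluorescence change, last versus first of five reads.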
NPSR antagonist – blocks cAMP signaling of the human neuropeptide S receptor | CHO-NPSR cells, cAMP TR-FRET, antagonist mode | actives 1% (n = 220,000) | Potency, µM (doses to about 38.3 µM), without a hit: top-dose activity change, negative = inhibition, usual class: inhibitors; further: potency means the concentration at half of the fitted maximal effect; nearly all actives have a fitted effect of over 50% in size
IMPase Li cell – membrane-permeable IMPase blocker, potentiated with lithium | CHO-M1 cells, IP1 TR-FRET (IP-One), carbachol + lithium | Potency, µM (series often up to 59.4 µM), inactives show at the highest dose activity, negative = IMPase inhibition, actives largely listed as inhibitors | actives 0.35% (n = 210,000);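 further: IP1 builds up when IMPase is blocked and the TR-FRET signal falls; potency means the concentration at half of the fitted maximal effect; plate controls were basal vehicle for no effect and high inhibitor control for full effect; nearly all actives have a fitted effect of over 50% in size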
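Readout is a homogeneous TR-FRET IP1 immunoassay (Ex 320, Em 665 and 620), where raised cytosolic IP1 lowers signal. Cells were CHO-M1 treated 30 min at 37C with test compounds plus a little lithium; AC50 values came from Hill-equation fitting.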
12-hLO inh – 12-hLO (ALOX12) enzyme inhibition. P18054. purified 12-hLO, xylenol orange hydroperoxide absorbance. Potency, µM (series often up to 57.1 µM), for the others: at the highest dose activity change, negative = inhibition, hits mostly inhibitors. actives 0.12% (n = 150,000). AID 1452; further: potency means the concentration at half of the fitted maximal effect; nearly all actives have a fitted effect of over 55% in size
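150 nM 12hLO, 25 mM Hepes pH 7.0 + 0.01% Triton X-100; cpd preinc 15 min RT; 40 uM arachidonic acid, 30 min RT; Fe-XO 30 min; A573/A405 ratio as read-out.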
IMPase inh – cell-permeable inhibitors of inositol monophosphatase (IMPase) | P97697 | CHO-M1 cells, IP1 accumulation, HTRF TR-FRET ratio | inhibition (IP1 accumulation), % at 46.1 µM | 120,000 tested, under 10 active | AID 901; active means well fitted curve in the direction sought with a large enough effect in the signal ratio, not every such curve was filed as active; inconclusive means small, poorly fitted or top-dose-only effect, or a change in a side signal; inactive means no such curve, though single readings can be large or run the other way; the % refers to the signal ratio;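 further: cells stimulated with carbachol in lithium chloride buffer; plate controls were DMSO basal wells for no effect and reference inhibitor wells for full effect; higher means more IMPase inhibition seen as more IP1 and lower FRET ratio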
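CHO-M1 cells (CHO stably expressing M1 receptor), compound up to 46 uM final, stimulated with carbachol (50 uM as added) in buffer with 50mM LiCl, pH 7.4, 30 min at 37C. Cytosolic IP1 read by TR-FRET; AC50 from Hill fits.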
ALDH1A1 block – blocks purified human ALDH1A1 activity | P00352 | Purified ALDH1A1, NADH fluorescence, propionaldehyde substrate | Potency, µM (top dose mostly 75.3 µM), for the others: top-dose activity, negative = inhibition, most hits filed as inhibitors | actives 7.3% (n = 220,000); active means well fitted inhibition curve with a large enough effect, not every such curve was filed as active; inconclusive means small, poorly fitted or top-dose-only effect, or another doubt; inactive means no such curve, though single readings can be large or run the other way;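 further: potency means the concentration at half of the fitted maximal effect; plate controls were no enzyme wells and a reference inhibitor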
Target sequence (P00352 whole entry, looked up): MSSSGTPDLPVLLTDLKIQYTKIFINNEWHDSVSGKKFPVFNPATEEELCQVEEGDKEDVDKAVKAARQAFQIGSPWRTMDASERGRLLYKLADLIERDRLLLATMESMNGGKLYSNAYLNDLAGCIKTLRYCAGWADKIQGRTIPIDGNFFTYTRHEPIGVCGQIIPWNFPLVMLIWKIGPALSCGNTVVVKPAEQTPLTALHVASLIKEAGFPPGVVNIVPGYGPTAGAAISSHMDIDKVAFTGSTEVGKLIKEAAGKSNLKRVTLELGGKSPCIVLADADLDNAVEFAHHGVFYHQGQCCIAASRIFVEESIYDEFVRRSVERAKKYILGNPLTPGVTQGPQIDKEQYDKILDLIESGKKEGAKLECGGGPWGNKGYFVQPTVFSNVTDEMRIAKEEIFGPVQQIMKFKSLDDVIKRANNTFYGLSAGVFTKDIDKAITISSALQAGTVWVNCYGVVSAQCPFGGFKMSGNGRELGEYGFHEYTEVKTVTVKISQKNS
The depositor's hits bear a star; ? = inconclusive; / = no result given; [ ] = dose if it differs, or a comment. The list is not random: actives were taken first. Their share in the collection is about 8.9%. Unless noted, the call rests on the fitted dose curve; in most records, active means well fitted curve in the direction sought with a large enough effect; inconclusive means small, poorly fitted or top-dose-only effect, or another doubt; inactive means no such curve, though single readings can be large; an effect the other way counts as inactive or inconclusive. Unless noted, on the % scale 0 is the no-effect control and ±100 the full control effect.

SMILES	HPGD inh	NPSR antagonist	IMPase Li cell	12-hLO inh	IMPase inh	ALDH1A1 block
COc1ccc(C(=O)Nc2ccc3c(c2)nc2n3CCSC2)cc1	?	-18%[46.1 µM]	?	-9%	2	?
COC(=O)CSc1nc(NCC(C)C)nc(N2CCOCC2)n1	5%	-15%[46.1 µM]	27%[38.3 µM]	2%	5	11%
COc1cccc(OC)c1C(=O)NNC(=O)c1cccc(COc2ccc3c(c2)CCC3)c1	-6%	-11%[46.1 µM]	-4%[38.3 µM]	-13%	-4	20µM*
COc1ccc(C(=O)Nc2ccc3c4c(cccc24)CC3)cc1	-20%	-11%[46.1 µM]	13%[38.3 µM]	7%	2	-6%
CCOc1cc(/C=C2/SC(=S)NC2=O)ccc1OC(=O)c1ccco1	/	-40%	21%	/	/	8.9µM*
O=C(NC(=S)Nc1ccc(N2CCCCC2)cc1)c1cccs1	32µM*	-14%[46.1 µM]	4%	?	7	22µM*
O=C(c1ccc(CN2CCc3ccccc3C2)cc1)N1CCCCC1	2.5µM*	-2%[46.1 µM]	6%[38.3 µM]	-2%	-9	?
O=C1CC(NNc2ccccc2)C(=O)N1c1ccccc1 (centres undefined)	-10%	-5%	3%	-10%	/	18µM*
Cc1c(C(=O)Oc2ccc(-c3cnc4ccccc4n3)cc2)cccc1[N+](=O)[O-]	-26%	?	-25%[38.3 µM]	-20%	6	?
CC(C)[C@H](NC(=O)NC1CCN(Cc2ccccc2)CC1)C(=O)O	/	-10%	/	/	/	3%
CC1(C)Cc2c(C#N)c(OCC(=O)c3ccc(Cl)cc3)nc(-c3ccoc3)c2CO1	/	-11%[46.1 µM]	/	-11%	8	0.4µM*
CCN(CC)S(=O)(=O)c1cc(-c2nn(C)c(=O)c3ccccc23)ccc1C	?	-22%[46.1 µM]	0%[38.3 µM]	0%	0	?
C=CCn1c(SCC(=O)C(C)(C)C)nnc1-c1ccccn1	-21%	14%[46.1 µM]	9%	0%	2	?
CN(C)S(=O)(=O)c1cccc(NC(=O)c2cc(-c3cccs3)nn2-c2ccccc2)c1	?	-8%	13%	1%	/	22µM*
O=[N+]([O-])c1ccc(/C=N/n2c(C3CCCCC3)n[nH]c2=S)cc1	4.5µM*	-7%[46.1 µM]	10%[38.3 µM]	-7%	5	-2%
O=C(COC(=O)c1ccc([N+](=O)[O-])s1)NC(=O)NCc1ccccc1	/	0%	-17%	/	/	7.1µM*
CC1CCCN(c2nc3c(c(=O)[nH]c(=O)n3C)n2CCSc2nc3ccccc3o2)C1 (centres undefined)	-10%	-9%[46.1 µM]	6%[38.3 µM]	4%	6	5%
CCOC(=O)N1CCN(C(=O)CN(c2cccc(C)c2)S(=O)(=O)c2ccccc2)CC1	1%	-8%[46.1 µM]	7%[38.3 µM]	-6%	-2	-5%
COc1ccc(/C=N/N=C2/CC(C)(C)Cc3n[nH]c(=O)cc32)cc1	/	-7%	18%	/	/	28µM*
O=C(Nc1ccccc1)C1CCCCC1	25µM*	13%[46.1 µM]	2%	8%	6	8%
Cc1ccc(N(CCC(=O)NC(C)(C)C)S(=O)(=O)c2ccc(C)cc2)cc1	/	-12%	-5%	/	/	10%
CC(C)(C)c1nnc(SCC(=O)c2ccccc2)n(N)c1=O	25µM*	4%	18%	-16%	/	9%
Cc1ccc2c(c1)nnn2C1CCN(C(=O)C23CC4CC(CC(C4)C2)C3)CC1	5%	?	20%	2%	11	18µM*
CCOC(=O)CCc1c(C)nc(SCCCn2c(=O)[nH]c3ccccc32)c(C#N)c1C	16µM*	-29%[46.1 µM]	20%[38.3 µM]	5%	-6	32µM*
CC1=C(C(=O)OCC2CCCO2)C(c2ccc(C)cc2)C2=C(CCCC2=O)N1 (centres undefined)	/	2%	21%	/	/	-15%
SMILES	HPGD inh	NPSR antagonist	IMPase Li cell	12-hLO inh	IMPase inh	ALDH1A1 block
COc1ccc(C(=O)Oc2ccc(C3NC(=O)c4c(sc5c4CCN(C)C5)N3)cc2OC)cc1 (centres undefined)	/	/	/	/	-4	/
COc1ccc(NC(=O)N2CC[C@@]3(CCCNC3)C2)cc1	-4%	/	20%	-2%	/	14µM*
O=C(Cn1cc(C(=O)c2ccco2)c2ccccc21)NC1CCCC1	/	-25%[46.1 µM]	/	-11%	?	-12%
Cc1ccc(-c2cn(-c3ccccc3)c(SCC(=O)NC3CCS(=O)(=O)C3)n2)cc1C (centres undefined)	-11%	-16%	10%	-3%	/	14µM*
COc1cc2c(cc1O)C(Cc1ccc(O)cc1)[N+](C)([O-])CC2 (centres undefined)	/	19%	/	/	/	/
NC(=O)C1(NC(=O)[C@@H]2CC3(CC(c4cccc(NC(=O)[C@@H]5CCC(=O)N5)c4)=NO3)CN2C(=O)c2cnccn2)CC1 (some centres undefined)	-13%	-5%[46.1 µM]	-10%[38.3 µM]	16%	9	22µM*
COc1ccc(/C=C/C(=O)NC(=S)NNC(=O)c2cccnc2)cc1OC	32µM*	-8%[46.1 µM]	-6%[38.3 µM]	1%	-3	4%
CCOC(=O)c1cc2occc2n1CC(=O)N1CCCc2ccccc21	-16%	?	15%[38.3 µM]	-17%	13	8.9µM*
CC1(C)Oc2ccc(C(=O)N3CCc4ccccc43)cc2N(CC(=O)N2CCCC2)C1=O	-6%	-27%[7.67 µM]	14%[38.3 µM]	-5%	9	-6%
CCn1c(SCC(=O)Nc2ccccc2C)nc2nc3c(cc2c1=O)COC(C)(C)C3	/	?	/	/	/	14µM*
CCCC(=O)Nc1sc2c(c1C(=O)OCC)CC(C)(C)OC2	/	14%	16%	/	/	?
COc1ccc(NC(=O)c2ccc(-n3cccn3)nc2)c(OC)c1	-12%	0%[46.1 µM]	-2%[38.3 µM]	-2%	1	-3%
CCOC(=O)CCc1c(C)nc(SCCN2CCCC2)c(C#N)c1C	-5%	-8%[46.1 µM]	11%[38.3 µM]	-3%	7	-5%
COC(=O)CNc1n[nH]c(=S)[nH]c1=O	-6%	-2%[46.1 µM]	11µM*	-2%	?	4%
Cc1cc(C)nc(/N=c2/ssnc2Cl)c1	13µM*	-29%[46.1 µM]	13%[38.3 µM]	-14%	16	4µM*
COc1ccc(C2=NOC(CNC(=O)c3ccccc3Br)C2)c(OC)c1 (centres undefined)	/	-4%	/	/	/	/
COc1ccc(/C=N\NC(=O)c2cc(O)c(O)c(O)c2)cc1CN1CCN(c2ccc(F)cc2)CC1	-23%	7%	30%	-13%	6	13µM*
CN1C[C@@H]2C(c3ccc(Cl)nc3)C3(c4ccccc4)CC2(C3)[C@H]1c1ccccc1 (some centres undefined)	-10%	4µM*	12%	1%	/	-3%
CCSC1=C(C#N)C(c2ccc(C)o2)CC(=O)N1 (centres undefined)	/	15%	/	/	/	/
O=C(Cn1nnc(-c2ccc(CN3CCOCC3)cc2)n1)N1CCCc2ccccc21	-10%	-7%[46.1 µM]	-4%[38.3 µM]	2%	0	1%
